Screening results as filed in PubChem BioAssay.
Compounds with a hit are over-represented: about 2.9% of the library has one in this group of screens.
NadD block – NadD (S. aureus) enzyme inhibition. purified NadD enzyme, colorimetric absorbance read-out. inhibition, % at 20 µM. actives 0.78% (n = 360,000). AID 602399; in the data active = inhibition above about 26%
TAG inh – inhibitors of triacylglycerol accumulation; H9c2 cells, Nile Red lipid (TAG) fluorescence; cells loaded with 200 µM oleic acid; inhibition, % at 12.5 µM; actives 0.66% (n = 230,000); AID 651582;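 active = pattern-corrected inhibition of lipid staining of at least 50% with the nuclear-stain viability signal not falling by more than 50%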
A3G deaminase – inhibitors of human APOBEC3G DNA deaminase; actives 0.28% (n = 330,000); inhibition, % at 20 µM; AID 493012; recombinant A3G, ssDNA deamination FAM/TAMRA fluorescence; Q9HC16;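 active = inhibition of at least 40% at 20 µM, with no more than 30% in the related APOBEC3A deaminase screen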
Target sequence (Q9HC16 whole entry, looked up): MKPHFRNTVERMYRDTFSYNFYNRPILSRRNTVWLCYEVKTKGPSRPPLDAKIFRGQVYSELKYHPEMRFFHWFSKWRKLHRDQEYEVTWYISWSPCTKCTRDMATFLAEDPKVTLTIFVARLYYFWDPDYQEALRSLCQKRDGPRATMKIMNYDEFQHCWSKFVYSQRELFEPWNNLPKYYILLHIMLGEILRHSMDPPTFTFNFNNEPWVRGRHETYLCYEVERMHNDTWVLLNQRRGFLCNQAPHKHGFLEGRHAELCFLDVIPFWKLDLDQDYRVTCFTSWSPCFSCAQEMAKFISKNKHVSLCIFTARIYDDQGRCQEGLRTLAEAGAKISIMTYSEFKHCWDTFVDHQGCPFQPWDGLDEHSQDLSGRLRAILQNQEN
Cardio protect – modulators protecting cardiomyocytes from myocardial damage; H9c2 cardiomyocytes, H2O2 injury protection, ATPLite, 2 h; protection from H2O2 cell death, % at 20 µM; actives 0.63% (n = 360,000); AID 588492;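 active = compounds giving at least 50% protection of heart cells from peroxide-induced death in the single-dose screen, raw or plate-pattern-corrected value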
PfGluPho inh – PfG6PD (Plasmodium falciparum) enzyme inhibition | PfGluPho enzyme, NADPH resazurin-diaphorase fluorescence | inhibition, % at 20 µM | actives 0.78% (n = 350,000);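 active = inhibition reaching at least a set limit at 20 µM in the primary screen, cut at about 59% in these data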
A3A deaminase – human APOBEC3A DNA deaminase inhibition | P31941 | actives 0.41% (n = 330,000) | AID 493011 | inhibition, % at 20 µM | recombinant A3A, FAM/TAMRA ssDNA deamination fluorescence;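 active = at least 40% inhibition at 20 µM here, with at most 30% in a related deaminase screen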
Target sequence (P31941 whole entry, looked up): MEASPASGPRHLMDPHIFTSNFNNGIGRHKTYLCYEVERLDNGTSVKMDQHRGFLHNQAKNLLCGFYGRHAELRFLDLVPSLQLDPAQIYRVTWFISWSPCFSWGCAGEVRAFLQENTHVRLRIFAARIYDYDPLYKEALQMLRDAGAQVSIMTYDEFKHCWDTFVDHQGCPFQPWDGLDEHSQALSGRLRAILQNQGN
Of the large screens only hits and unclear results are named; the others gave an inactive call.

CCN1C(=O)/C(=C/c2nc3ccccc3c(=O)[nH]2)c2ccccc21	Cardio protect 78 (no result: TAG inh, A3G deaminase, A3A deaminase)
Cn1c(C(=O)N2CCN(c3nc4ccccc4s3)CC2)cc2sccc21	none (no result: TAG inh)
COc1cc2c(cc1OC)-c1nnnn1C(C)(C)C2	none (no result: TAG inh)
CCCOc1ccc(C(=O)NNC(=S)NC(=O)c2ccccc2)cc1	none (no result: TAG inh)
Cc1nc(N2CCN(S(=O)(=O)c3cccc4nonc34)CC2)c2c3c(sc2n1)CCCC3	Cardio protect 48.7 (no result: TAG inh)
COc1ccc(N=C2NC(=O)/C(=C\C=C\c3ccco3)S2)cc1	NadD block 36
CCCc1n(CC(O)COCC2CC=CCC2)c2ccccc2[n+]1C (stereo not drawn)	none
FC(F)(F)c1cc(CCN2CCNC[C@@H]2CC2CCCCC2)cc(C(F)(F)F)c1	TAG inh 137.5
COc1cc(C(O)c2nc(/C=C/c3ccc(C(F)(F)F)cc3)cs2)ccc1F (stereo not drawn)	none (no result: A3G deaminase, PfGluPho inh, A3A deaminase)
COc1ccc(-c2cc(=O)oc3cc(OC(=O)C4CCCCC4)ccc23)cc1	Cardio protect 52.4
CCOc1ccc2[nH]c(C(=O)N/N=C/c3ccccc3OC)cc2c1	none (no result: TAG inh)
O=[N+]([O-])c1cc(-c2ncccn2)c([N+](=O)[O-])s1	PfGluPho inh 123 (no result: TAG inh)
CC1(C)CC(=O)C(C2C3=C(CC(C)(C)CC3=O)Oc3ccccc32)C(=O)C1 (stereo not drawn)	none
CCn1c(O)c(/C=N/N=C/c2ccccc2)c2ccc(C3=NNC(=O)CC3)cc21	Cardio protect 75.9 (no result: TAG inh)
O=C(CN1CC(=O)Oc2ccccc21)OCC(=O)c1cccc(Br)c1	Cardio protect 59.7
CCOc1ccc(C(=O)Nc2nnc(S(=O)(=O)N(C)Cc3ccco3)s2)cc1	none (no result: TAG inh)
CC(C)(C)c1ccc(C(=O)NC(=S)NNC(=O)COc2ccccc2)cc1	none
COc1ccc(Cl)cc1-c1nc(-c2ccc(NC(=O)c3cccs3)cc2)no1	Cardio protect 56 (no result: TAG inh)
O=C(CCc1nc2ccccc2c(=O)[nH]1)N1CCN(S(=O)(=O)c2ccccc2Br)CC1	Cardio protect 70.6
COc1ccc(-c2cc3nc(-c4ccccc4)cc(N4CCN(C(=O)c5ccsc5)CC4)n3n2)cc1	none (no result: A3G deaminase, A3A deaminase)
O=C(N/N=C/c1cccc([N+](=O)[O-])c1)c1cccc2cc[nH]c12	none
Cc1ccc(NC(=O)CCC(=O)N/N=C/c2cc([N+](=O)[O-])ccc2O)cc1	Cardio protect 64
CCc1nnc(N/N=C/c2cc(Br)c(O)cc2O)n1N	none
COc1ccccc1CNc1nc(-c2cc(C)n(C)c2C)cs1	NadD block 30 (no result: A3G deaminase, A3A deaminase)
CC1(C)CC2CC(C)(CN2C(=O)COC(=O)c2n[nH]c(=O)c3ccccc23)C1 (stereo not drawn)	Cardio protect 60
Cc1ccc(-n2nc3cc(C)c(N)cc3n2)cc1	none
N#CC(C#N)=c1ccc2c(c1)N1C3=C(CCCC3)CC3CCCCC31N=2 (stereo not drawn)	TAG inh 92
Cc1cccc(NC(=O)c2sc3nc(-c4ccc(F)cc4)cn3c2C)n1	none (no result: TAG inh)
CCCc1nc2oc3c(NCCCN(C)C)ncnc3c2c2c1CCCC2	TAG inh 62.7
COc1ccc(-c2[nH]ncc2/C=N\NC(=O)c2cccs2)cc1OC	none
CCOC(=O)c1[nH]c(C)c(C(=O)N2CCCC(Nc3ccc(C)c(C)c3)C2)c1C (stereo not drawn)	none (no result: TAG inh)
O=C1/C(=C/c2ccccc2)SC(=S)N1CC(=O)N1CCCCC1c1cccnc1 (stereo not drawn)	NadD block 45 (no result: TAG inh)
COc1ccccc1CNc1nc(Nc2ccccc2-n2cccn2)c2sccc2n1	none (no result: A3G deaminase, PfGluPho inh, A3A deaminase)
CC(C)CCCCCCCCCCCCC(=O)NCC(=O)NC1C(O)C(O)C(Nc2ncnc3nc[nH]c23)OC1C(O)CO (stereo not drawn)	TAG inh 85 (no result: A3G deaminase, A3A deaminase)
Cc1cnc(C(=O)OCc2nc3ccccc3o2)cn1	none
COc1ccc(Cl)cc1NC(=O)C1Cc2cc(S(=O)(=O)N3CCCC3)ccc2N1C(C)=O (stereo not drawn)	none (no result: TAG inh)
CC(C)COc1cccc(-c2cc(C(=O)N/N=C/c3ccncc3)c3ccccc3n2)c1	none
O=C(Nc1nc2ccccc2s1)c1cccc(S(=O)(=O)N2CCc3ccccc32)c1	none
CCOC(=O)C1=C(O)c2ccccc2C(=O)/C1=C\c1ccc(CC)cc1	PfGluPho inh 94 (no result: TAG inh, A3G deaminase, A3A deaminase)
O=C(CCc1nc2ccccc2c(=O)[nH]1)NNC(=O)c1ccccc1Cl	Cardio protect 56
CCCNC(=O)CSc1ccc(S(=O)(=O)N(C)C2CCCCC2)cn1	none (no result: A3G deaminase, A3A deaminase)
O=C(Nc1ccccc1C(=O)Nc1ccccc1C(=O)NCc1ccco1)c1ccco1	Cardio protect 52.5 (no result: TAG inh)
CC1CCCC(C)N1C(=O)COC(=O)c1n[nH]c(=O)c2ccccc12 (stereo not drawn)	Cardio protect 54
CC(=O)Nc1ccc(N2C(=O)c3ccc(C(=O)Nc4nnc(SCc5ccc(F)cc5)s4)cc3C2=O)cc1	NadD block 31.1 (no result: TAG inh)
COc1ccc(-c2nnc(Nc3nc4c(OC)cccc4s3)o2)c(OC)c1	none (no result: TAG inh)
CCN(CC(=O)Nc1ccc(OC)cc1)C(=O)Cc1cccs1	none
Cc1cc(-c2nn(-c3ccccc3)cc2/C=C2\SC(N)=NC2=O)ccc1OC(C)C	NadD block 35 (no result: TAG inh)
O=C(N/N=C/c1cc([N+](=O)[O-])ccc1O)C(O)(c1ccccc1)c1ccccc1	Cardio protect 61
CS/C(=N\S(=O)(=O)c1ccccc1)c1ccccc1	Cardio protect 55.9 (no result: TAG inh)
Cc1cccc(/C=N/NC(=O)c2c(-c3ccccc3)noc2C)c1O	Cardio protect 54.1
COc1ccc2[nH]c(C(=O)O)c(CCN3C(=O)c4cccc([N+](=O)[O-])c4C3=O)c2c1	none
CC(=O)N1CCN(CCN(CC2C(C)C=C(C)CC2C)C(C)=O)CC1 (stereo not drawn)	none
COC(=O)N1C(=O)[C@](c2ccccc2)(C2CCCC2)N1C(=O)OC	Cardio protect 80
COc1cc2nc3n(c(=O)c2cc1OC)-c1ncccc1C(=O)NC3Cc1ccccc1 (stereo not drawn)	none (no result: A3G deaminase, A3A deaminase)
CN(C)c1ccc(/C=C(/C#N)C(=O)Nc2nc3c(s2)CCN(Cc2ccccc2)C3)cc1	NadD block 57.1 (no result: A3G deaminase, A3A deaminase)
CCN(C(=O)COC(=O)c1ncc(Cl)c(Cl)c1Cl)c1c(N)n(Cc2ccccc2)c(=O)[nH]c1=O	none (no result: A3G deaminase, A3A deaminase)
CC(C)(C)n1nc2c(c1NC(=O)COc1ccc(Cl)cc1)CSC2	NadD block 46.5 (no result: TAG inh)
COc1ccc(S(=O)(=O)N2Cc3ccccc3CC2C(=O)Nc2ccc(O)cc2)cc1OC (stereo not drawn)	Cardio protect 58.5
O=C(NCc1ccccn1)C1CCN(S(=O)(=O)c2ccccc2)CC1	none
COc1ccc(C(=O)N/N=C(\C)c2ccc3c(c2)C2C=CCC2C(c2ccccc2)N3)cc1 (stereo not drawn)	NadD block 52 (no result: TAG inh, A3G deaminase, A3A deaminase)
Cc1cc(NC(=O)c2ccc(Cl)cc2)c(C)cc1O	none
Cc1cccc(NC(=O)Nc2c(C)n(C)n(-c3ccccc3)c2=O)c1C	none (no result: TAG inh)
C[C@H]1CN([C@@H](C)CO)C(=O)c2cc(NC(=O)c3ccncc3)ccc2O[C@H]1CN(C)Cc1ccc(C(=O)O)cc1	none
Nc1c(C(=O)N/N=C/c2cccnc2)oc2nc(-c3ccco3)cc(-c3ccco3)c12	Cardio protect 76.6
CCn1c(=O)cc(OCC(=O)Nc2ccccc2C#N)c2ccccc21	Cardio protect 60
